Screening results as filed in PubChem.
Rows were chosen to be rich in hits. Some 1.3% of all compounds tested hit in one or more screens of this group.
HTT-AS act = activators of huntingtin-antisense promoter activity | HEK293 HTT-AS promoter firefly luciferase reporter, 24 h; response scale: percent change from vehicle, -100% = no light | Potency, µM (highest dose often 57.5 µM), without a hit: top-dose activity change, positive = activation, most hits filed as activators | hit rate 0.24% among 48,000; note: nearly all actives have a fitted effect of over 55% in size
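Firefly luciferase signal from promoter-reporter HEK293 cells was scaled between vehicle (0%) and zero RLU (-100%). Compounds were tested at final concentrations of up to 57.5 uM over 24 h at 37 degrees C. PTC124 at 50 uM final served as control inhibitor.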
FH mod = Identification of activators of human fumarate hydratase by quantitative high-throughput screening | Fumarate hydratase, mitochondrial (Homo sapiens), P07954 | FH coupled MDH/diaphorase resazurin fluorescence, 15 min | Potency, µM (titrated, usually from 79.9 µM), inactives show at the top dose activity change, negative = inhibition, actives largely listed as inhibitors | hit rate 0.22% among 54,000 | AID 1347055, 2019; note: % is set by controls: 0 for no effect and ±100 for the full control effect; the screen sought activators but most active calls are inhibition curves; nearly all actives have a fitted effect of over 45% in size
Target sequence (P07954 whole entry, looked up): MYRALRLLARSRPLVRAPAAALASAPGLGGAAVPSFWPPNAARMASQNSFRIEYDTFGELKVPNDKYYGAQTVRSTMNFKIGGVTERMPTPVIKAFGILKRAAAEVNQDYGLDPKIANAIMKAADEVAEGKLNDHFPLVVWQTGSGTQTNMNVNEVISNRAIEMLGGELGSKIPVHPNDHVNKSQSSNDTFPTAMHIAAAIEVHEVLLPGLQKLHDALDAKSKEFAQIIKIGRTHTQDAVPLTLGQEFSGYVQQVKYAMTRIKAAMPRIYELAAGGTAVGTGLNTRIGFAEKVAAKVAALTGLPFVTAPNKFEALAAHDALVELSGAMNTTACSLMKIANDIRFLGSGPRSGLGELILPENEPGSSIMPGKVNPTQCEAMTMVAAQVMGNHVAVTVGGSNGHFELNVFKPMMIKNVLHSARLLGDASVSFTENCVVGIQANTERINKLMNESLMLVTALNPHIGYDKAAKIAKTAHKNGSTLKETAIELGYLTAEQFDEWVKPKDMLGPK
HTT prom inh = inhibitors of huntingtin promoter activity | HEK293 HTT promoter firefly luciferase reporter, 24 h | Potency, µM (top dose mostly 57.5 µM), inactives show top-dose activity change, negative = inhibition, hits mostly inhibitors | hit rate 0.93% among 48,000 | AID 1508623; note: nearly all actives have a fitted effect of over 50% in size
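HEK293 cells carrying firefly luciferase reporters were seeded at 2,500 per well in Opti-MEM and cultured for 24 h. They were then treated with compounds at up to 57.5 uM final for 24 h at 37 degrees C before Dual-Glo luminescence readout.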
Numbers without * were called inactive; [ ] = dose if it differs, or a comment. Calls come from the whole dose curve; as a rule, active = well fitted curve in the direction sought with a large enough effect; inconclusive = small, poorly fitted or top-dose-only effect, or another doubt; inactive = no such curve, though single readings can be large; an effect the other way counts as inactive or inconclusive. Potency is the fitted concentration of half-maximal effect.

How did Cc1nn2c(=O)cc(COC(=O)c3cccc(NC(=O)COc4ccc(C)c(C)c4)c3)nc2s1 do in these assays?
HTT-AS act: 3.7%; FH mod: -21.6%; HTT prom inh: -4.5%

How did CCOC(=O)c1ccc(N2C(=O)c3n[nH]c(-c4cccs4)c3C2c2ccc(C(C)C)cc2)cc1 (stereo unspecified) do in these assays?
HTT-AS act: -51.4%; FH mod: -31.9%; HTT prom inh: 25.1µM*

Results for COc1ccc([C@H]2OC[C@H]3[C@@H]2CO[C@@H]3c2ccc(O[C@@H]3O[C@H](CO)C(O)[C@H](O)[C@H]3O)c(OC)c2)cc1OC (stereo partly specified) ?
FH mod: 0.2%[53.3 µM]

Results for COc1ccccc1CCNC(=O)C(=O)NCC(c1cccnc1)N1CCN(c2ccccc2)CC1 (stereo unspecified) ?
HTT-AS act: -43.8%; FH mod: -6.7%; HTT prom inh: 12.6µM*

What do the screens show for `Cc1ccc(-n2ncc3c(NCCCn4ccnc4)ncnc32)cc1C`?
HTT-AS act: 18.8%; FH mod: 13.0%; HTT prom inh: 12.8%

How did CCOc1ccc(NC(=O)CN2CCSc3ccc(S(=O)(=O)N4CCCC4)cc32)cc1 do in these assays?
HTT-AS act: -38.8%; FH mod: -19.8%; HTT prom inh: 25.1µM*

Results for Cc1ccccc1Cn1c(SCc2ccc(C(=O)N3CCCCC3)cc2)nc2ccncc21 ?
HTT-AS act: -12.5%; FH mod: -15.1%; HTT prom inh: inconclusive

What do the screens show for `Cc1ccc(NC(=O)/C(C#N)=C/c2ccc(C(C)C)cc2)cc1C`?
HTT-AS act: -10.8%; FH mod: -1.1%; HTT prom inh: -13.2%

How did COc1cccc(CN2CCc3nc(N4CCN(C)CC4)ncc3C2)c1 do in these assays?
HTT-AS act: -14.2%; FH mod: 14.8%; HTT prom inh: -15.2%

What do the screens show for `CC1(C)C(=O)C(C)(C)c2cc(C(=O)Nc3ccc(C(=O)O)cc3)ccc21`?
FH mod: -0.5%

What do the screens show for `CCOC(=O)c1c(C)oc2nc(C)nc(N3CCN(c4cccc(C(F)(F)F)c4)CC3)c12`?
HTT-AS act: -64.9%; FH mod: -22.7%; HTT prom inh: 25.1µM*

What do the screens show for `COc1ccc(N2CCN(C(=O)c3cn(CC(C)C)c(=O)c4c3c3ccccc3n4C)CC2)cc1`?
HTT-AS act: -13.3%; FH mod: 31.6µM*; HTT prom inh: -18.7%

How did Cc1ccc(S(=O)(=O)N2CCCc3cc(NS(=O)(=O)c4ccc(C)c(C)c4)ccc32)cc1 do in these assays?
HTT-AS act: -26.3%; FH mod: -20.2%; HTT prom inh: inconclusive

How did COc1ccc(-c2noc(CSc3nc(N)cc(=O)[nH]3)n2)cc1 do in these assays?
HTT-AS act: -90.7%; FH mod: -17.7%; HTT prom inh: 22.4µM*

How did C=C1C(=O)OC2CC(C)=C(C(C)CCCO)C(O)C12 (stereo unspecified) do in these assays?
FH mod: -19.8%

Results for C[C@@H]1O[C@@H](O[C@H]2[C@H](O[C@H]3[C@H](O[C@H]4CC[C@@]5(C)C(CC[C@]6(C)C5CC=C5[C@@H]7CC(C)(C)CC[C@]7(C(=O)O[C@@H]7O[C@H](CO)[C@@H](O[C@@H]8O[C@@H](C)[C@H](O)[C@@H](O)[C@H]8O)[C@H](O)[C@H]7O)CC[C@]56C)C4(C)C)OC[C@H](O)[C@@H]3O)O[C@H](CO)[C@@H](O)[C@@H]2O)[C@H](O)[C@H](O)[C@H]1O (stereo partly specified) ?
FH mod: 0.1%[13.5 µM]

How did CN(C)CCOc1ccc(-c2nc(-c3ccc4c(c3)CC/C4=N/O)c(-c3ccncc3)[nH]2)cc1 do in these assays?
FH mod: 1.9%

What do the screens show for `CCS(=O)(=O)c1ncc(N(Cc2ccccc2)Cc2ccco2)c(C(=O)Nc2cccc(Cl)c2C)n1`?
HTT-AS act: -24.0%; FH mod: -18.2%; HTT prom inh: inconclusive

Results for CCCC(=O)N(c1ccc2oc(C)c(C(C)=O)c2c1)S(=O)(=O)c1ccc(C)cc1 ?
HTT-AS act: -28.8%; FH mod: -19.6%; HTT prom inh: -24.0%

Results for Cc1n[nH]c(C)c1S(=O)(=O)N1CCCC(C(=O)Nc2ccc(Cl)cc2)C1 (stereo unspecified) ?
HTT-AS act: -46.7%; FH mod: -6.2%; HTT prom inh: 28.2µM*

Results for O=c1[nH]c2ccc(NCc3ccc(-c4ccccc4F)o3)cc2[nH]1 ?
HTT-AS act: -60.1%; FH mod: -26.5%; HTT prom inh: 28.2µM*

Results for O=C(c1ccc(CSc2nc3ccncc3n2Cc2ccccc2F)cc1)N1CCCCCC1 ?
HTT-AS act: -13.2%; FH mod: -2.0%; HTT prom inh: -29.7%

How did COc1ccc2c(c1)CCc1c(C(=O)Nc3cc(OC)c(Cl)cc3OC)noc1-2 do in these assays?
HTT-AS act: -6.3%; FH mod: -3.8%; HTT prom inh: -7.6%

What do the screens show for `COc1ccc(C(=O)NC(c2ccc(Cl)cc2)c2cc(Cl)c3cccnc3c2O)cc1` (stereo unspecified)?
HTT-AS act: -58.9%; FH mod: -0.9%; HTT prom inh: 17.8µM*

Results for N#Cc1c[nH]c2c(C(=O)N3CCN(CCc4ccc(F)cc4)CC3)cccc12 ?
FH mod: -2.7%

Results for CC1CCN(S(=O)(=O)c2nnc(NC(=O)c3cccc(F)c3)s2)CC1 ?
HTT-AS act: -29.2%; FH mod: -1.0%; HTT prom inh: -29.2%

How did NC(=O)c1ccc(OCC2NC(=O)C3CCCN3C2=O)cc1 (stereo unspecified) do in these assays?
FH mod: 3.2%

What do the screens show for `COc1ccccc1C(=O)N1CCC(c2noc(-c3ccc(S(=O)(=O)N4CCCC4)cc3)n2)CC1`?
HTT-AS act: -41.4%; FH mod: -11.0%; HTT prom inh: 25.1µM*

How did CCOC(=O)c1c(C)oc2nc(C)nc(N3CCN(c4ccccc4)CC3)c12 do in these assays?
HTT-AS act: -42.7%; FH mod: -5.6%; HTT prom inh: inconclusive

What do the screens show for `OC[C@H]1O[C@@H](Oc2ccc(O)c3cccc(O)c23)[C@H](O)[C@@H](O)[C@@H]1O`?
FH mod: -19.4%[53.3 µM]

What do the screens show for `N[C@@H](CCC(=O)N[C@H](CSN=O)C(=O)NCC(=O)O)C(=O)O`?
FH mod: -0.8%[53.3 µM]
